# From PubChem BioAssay (Tox21)
# Results filed as inconclusive are left out. Values without a mark were called inactive. Activity calls are given as the source filed them. Calls come from the whole dose curve. Numbered stars: 1 amine (or outer) side, 2 acyl side, 3 side chain; on linkers, the order of the positions; unused ones are H or OH. Bridge positions count the residues as written; N and C are the ends. Square brackets hold non-standard residues; d marks the D form. Peptide text beside a SMILES is read from it. I, II: the chains in the order shown. Actinocin(9to1) = Cc1c2oc3c(C)ccc(C(=O)[*:1])c3nc-2c(C(=O)[*:2])c(N)c1=O; NMeV = CN[C@H](C(=O)O)C(C)C; Sar = CNCC(=O)O
# Test: p53 small molecule agonists, cell-based qHTS assay with rat liver microsomes: qHTS cell viability counter screen (AID 1963580); note: nearly all actives have a fitted effect of over 45% in size
# Conditions: p53RE-bla HCT-116 + rat microsomes, ATP viability, 16 h; series mostly up to 66 µM; activity change, negative = cytotoxicity: at the top concentration
# Source text: National Center for Advancing Translational Sciences [NCATS]
# Division of Preclinical Innovation [DPI]
# U.S. Environmental Protection Agency [EPA]
# National Institutes of Environmental Health Sciences [NIEHS]
# National Toxicology Program [NTP]
# U.S. Food and Drug Administration [FDA]
# p53, a tumor suppressor protein, is activated following cellular insult, including DNA damage and other cellular stresses. The activation of p53 regulates cell fate by inducing DNA repair, cell cycle arrest, apoptosis, or cellular senescence. The activation of p53, therefore, is a good indicator of DNA damage and other cellular stresses. The CellSensor p53RE-bla HCT-116 cell line contains a stably integrated beta-lactamase reporter gene under control of the p53 response elements. The activation of the reporter gene under culture conditions can be detected by fluorescence intensity. This cell line was used to screen the Tox21 10K compound library in the condition of presence of rat liver microsomes and to identify agonists that activate the p53 signaling pathway after in vitro metabolic activation (Ooka et al., Archive of Toxicology 96:1975-1987, 2022). The cytotoxicity of the Tox21 compound library against the p53 RE-bla HCT-116 cell line was tested in parallel by measuring the intra cellular ATP content in the same wells.
# Tox21 Assay Protocol Summary:
# The p53RE-bla cells were dispensed at 4,000cells/3ul/well in 1536-well black-clear bottom plates. After the assay plates were incubated at 37 C, 5% CO2 incubator for 5 hours, 23 nL of compounds dissolved in DMSO, positive controls or DMSO only was transferred to the assay plate. Following compound addition, 3 uL of rat liver microsomes (Molecular Toxicology, Boone, NC) at final concentration of 0.5 mg/mL and 1uL of B-Nicotinamide adenine dinucleotide 2'-phosphate (NADPH) at final concentration of 0.5 mg/mL were transferred to the assay plate. The plates were incubated at 37 C for 16 hours. 1 uL of LiveBLAzer detection mixture was added to each well and the plates were incubated at room temperature in the dark for 2 h. Fluorescence intensity at 460 and 530 nm emission and 405 nm excitation were measured by an Envision plate reader. For cell viability readout that measures cytotoxicity, 4 ul/well of CellTiter-Glo reagent was added into the assay plates using a Flying Reagent Dispenser. After 30 min incubation at room temperature, the luminescence intensity in the plates was measured using a ViewLux plate reader.
# % is set by controls: 0 for no effect and ±100 for the full control effect.
Compound,Potency,"activity change, negative = cytotoxicity"
CC1CCC(C(C)C)C(O)C1 (stereo not given),inactive,–
CCCCCC1CCCC(=O)O1 (stereo not given),–,23.9%
CC(C)=CCC/C(C)=C/C(=O)O,–,3.59%
O=C1CCCCCCCCCCCCCCCO1,–,-0.466%
CCCC[C@H]1CN(CC2CCOCC2)C(=O)OC12CCN(C1(C)CCN(C(=O)c3c(C)ncnc3C)CC1)CC2,–,0.325%
CCCCCCCCCCCCCCCCC,–,-1.55%
CC(C)(CCl)c1ccccc1,–,-0.683%
CC1(C)[C@H]2CC[C@]1(C)[C@H](O)C2,–,-14%
O=C(O)C1CCC(C(=O)O)CC1 (stereo not given),–,3.31%
Nc1cc(=O)[nH]c(N)n1,–,3.52% [at 30.3 µM]
O=Cc1ccc([N+](=O)[O-])cc1,–,-2.03%
CCOCCOC(=O)/C=C/c1ccc(OC)cc1,–,-1.33% [at 30.3 µM]
CCN(CC)CCN,–,-7.96% [at 30.3 µM]
"Cc1c2oc3c(C)ccc(C(=O)N[C@@H]4C(=O)N[C@H](C(C)C)C(=O)N5CCC[C@H]5C(=O)N(C)CC(=O)N(C)[C@@H](C(C)C)C(=O)O[C@@H]4C)c3nc-2c(C(=O)N[C@@H]2C(=O)N[C@H](C(C)C)C(=O)N3CCC[C@H]3C(=O)N(C)CC(=O)N(C)[C@@H](C(C)C)C(=O)O[C@@H]2C)c(N)c1=O (I: T[dV]P[Sar][NMeV] / II: T[dV]P[Sar][NMeV]; ester I:1-I:C, II:1-II:C; linker I:N-II:N via Actinocin(9to1))",–,4.13% [at 30.3 µM]
C1=C\CC/C=C\CC/C=C\CC/1,–,-1.95%
Oc1ccc(Sc2ccc(O)cc2)cc1,–,-3.8%
CC1=CC(C)C(C=O)CC1 (stereo not given),–,5.95%
C/C=C(\C)C(=O)OCc1ccccc1,–,-6.58%
CC(C)=C1CC[C@@H](C)CC1=O,–,0.0714%
Oc1cccc2ccccc12,–,2.47%

Compound,Potency,"activity change, negative = cytotoxicity"
N#Cc1cc(NC(=O)C(=O)O)c(Cl)c(NC(=O)C(=O)O)c1,–,-7.64% [at 30.3 µM]
CC(=O)c1cc(C)oc1C,–,-0.696%
C1=COCCC1,–,-3.79%
COc1ccc2cc3[n+](cc2c1OC)CCc1cc2c(cc1-3)OCO2,inactive,–
NS(=O)(=O)c1cc2c(cc1C(F)(F)F)NC(Cc1ccccc1)NS2(=O)=O (stereo not given),–,7.31% [at 30.3 µM]
CN(C)CCCN(C)CCCN(C)C,–,-3.39%
CC1CC(=O)CC(C)(C)C1 (stereo not given),–,0%
CS(C)(=O)=O,–,0.765%
CC(=O)CC(C)=O,–,1.43%
CCc1occc(=O)c1O,–,3.17%
CCC(=O)OC(C)(C)C1CC=C(C)CC1 (stereo not given),–,0%
Nc1c(Br)cc([N+](=O)[O-])cc1Br,–,0.38%
NCCNCCNCCN,inactive,–
C=C(c1ccc(C(=O)O)cc1)c1cc2c(cc1C)C(C)(C)CCC2(C)C,–,-20.8%
O=C(c1ccc2c(c1)C(=O)OC2=O)c1ccc2c(c1)C(=O)OC2=O,–,-0.575%
CC1CCC(C(C)(C)S)C(=O)C1 (stereo not given),–,0.752%
CCCc1ccc(N)cc1,–,1.87%
CCCCCCCCCCCCCCCC[N+](C)(C)CC,–,4.75% [at 30.3 µM]
Cc1ccc(C(=O)Nc2ccc(S(=O)(=O)O)c3cc(S(=O)(=O)O)cc(S(=O)(=O)O)c23)cc1NC(=O)c1cccc(NC(=O)Nc2cccc(C(=O)Nc3cc(C(=O)Nc4ccc(S(=O)(=O)O)c5cc(S(=O)(=O)O)cc(S(=O)(=O)O)c45)ccc3C)c2)c1,–,-1.02% [at 30.3 µM]
CCOC(OCC)C(=O)c1ccccc1,–,-3.7%
